SMN2 splice up: qHTS Assay for Enhancers of SMN2 Splice Variant Expression; HEK293 SMN2-luciferase splicing reporter, luminescence, 30-36 h; Potency, µM (top dose mostly 46.1 µM), for the others: at the highest dose activity change, positive = activation, hits mostly activators; 2.8% of 210,000 active; AID 1458, 2008; also: % of control where 0% means no effect; nearly all actives have a fitted effect of over 55% in size
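HEK293 cells carry an SMN2 […]–luciferase reporter in which exon 7 inclusion puts luciferase in frame. Cells were plated 10-12 h before compound addition, then incubated 30-36 h at 37C. ONE-Glo luminescence was read; sodium butyrate at 4.5 mM final served as control.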
FLuc modulator: qHTS profiling assay for firefly luciferase inhibitor/activator using purifed enzyme and Km concentrations of substrates (counterscreen for miR-21 project). AID 588342, 2011. Luciferin 4-monooxygenase (Photinus pyralis), P08659. purified FLuc, Km substrates, luminescence inhibition. Potency, µM (top dose mostly 57.5 µM), for the others: top-dose activity change, negative = inhibition, most hits filed as inhibitors. 6.9% of 360,000 active;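 also: plate controls were vehicle for no effect and reference inhibitor for full effect; nearly all actives have a fitted effect of over 55% in size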
Target sequence (P08659 whole entry, looked up): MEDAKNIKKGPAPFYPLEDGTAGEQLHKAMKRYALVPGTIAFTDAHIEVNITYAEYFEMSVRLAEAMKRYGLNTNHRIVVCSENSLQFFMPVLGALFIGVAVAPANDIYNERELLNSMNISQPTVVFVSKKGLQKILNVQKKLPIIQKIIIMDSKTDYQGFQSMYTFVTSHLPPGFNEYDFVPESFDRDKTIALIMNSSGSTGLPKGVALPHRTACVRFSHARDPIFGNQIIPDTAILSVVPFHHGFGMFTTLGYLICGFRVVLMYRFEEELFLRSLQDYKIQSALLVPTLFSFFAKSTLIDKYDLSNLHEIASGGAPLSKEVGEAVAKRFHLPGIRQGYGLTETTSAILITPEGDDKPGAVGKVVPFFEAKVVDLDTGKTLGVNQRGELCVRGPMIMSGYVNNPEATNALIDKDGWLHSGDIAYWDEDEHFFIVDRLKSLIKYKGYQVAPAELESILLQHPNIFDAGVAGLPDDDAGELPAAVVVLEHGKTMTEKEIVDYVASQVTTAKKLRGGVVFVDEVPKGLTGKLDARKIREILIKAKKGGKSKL
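Biochemical qHTS of compounds, final roughly 60 µM downward over six points, against 10 nM purified firefly luciferase using Km concentrations of substrates (10 uM D-luciferin, 10 uM ATP) in Tris acetate pH 7.5 buffer; luminescence output.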
Luc counter: Counterscreen for Luciferase (Kinase-Glo TM) Inhibition | 0.28% of 200,000 active | Luciferin 4-monooxygenase (Photuris pensylvanica), Q27757 | Potency, µM (doses to about 38.3 µM), without a hit: at the top dose activity change, negative = inhibition, hits mostly inhibitors | Kinase-Glo luciferase, ATP luminescence, 8 min; also: % is scaled to controls: 0 for no effect and ±100 for the full control effect; nearly all actives have a fitted effect of over 60% in size
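Substrate mix (final 50 mM imidazole pH 7.2, 50 mM KCl, 7 mM MgCl2, 10 uM ATP, 0.01% Tween 20, 0.05% BSA) plus pin-tool compound, then Kinase-Glo detection mix; 8 min ambient, luminescence read.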
Rab9 promoter act: qHTS Assay for Rab9 Promoter Activators. 2.8% of 320,000 active. Huh7 Rab9 promoter-luciferase reporter, luminescence, 24 h. Potency, µM (doses to about 9.22 µM), inactives show at the highest dose activation, negative = inhibition, most hits filed as activators; also: % of control where 0% means no effect; nearly all actives have a fitted effect of over 60% in size
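Huh7 cells stably carrying Rab9 promoter–luciferase reporter, plated 1500 cells/well, compound added after 2 h and incubated 24 h at 37 °C; luciferase luminescence then read after 10 min with detection reagent.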
NPC1 prom act: qHTS Assay for NPC1 Promoter Activators. Huh7 NPC1 promoter luciferase reporter, 24 h. Potency, µM (doses to about 9.22 µM), for the others: at the top dose activation, usual class: activators. 2.4% of 320,000 active; also: % of control where 0% means no effect; nearly all actives have a fitted effect of over 60% in size
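Stably transfected Huh7 (NPC1 promoter→luciferase), 1500 cells/well in Opti-MEM + 10% FBS, 2 h settle, then compound 24 h at 37 °C. Luminescence after 10 min with Amplite reagent.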
ELG1 genotoxic: qHTS screen for small molecules that induce genotoxicity in human embryonic kidney (HEK293T) cells expressing luciferase-tagged ELG1 | HEK293T ELG1-luciferase reporter, luminescence, 16 h | Potency, µM (series often up to 46 µM), without a hit: top-dose activity change, positive = activation, most hits filed as activators | 1.3% of 330,000 active; also: % of control where 0% means no effect; nearly all actives have a fitted effect of over 60% in size
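HEK293T cells expressing luciferase-tagged ELG1 were exposed to compound or DMSO vehicle for 16 hr at 37 °C and 5% CO2. Luciferase activity was then measured with ONE-Glo after 30 min at room temperature.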
Starred values were filed as active, the others as inactive; ? = inconclusive; · = no result shown. Rows were chosen to be rich in hits. Some 7.3% of all compounds tested hit in one or more screens of this group. Calls follow the shape of the dose curve; as a rule, active = well fitted curve in the direction sought with a large enough effect; inconclusive = small, poorly fitted or top-dose-only effect, or another doubt; inactive = no such curve, though single readings can be large; an effect the other way counts as inactive or inconclusive. Potency is read from the fitted curve at half-maximal effect.

SMILES | SMN2 splice up | FLuc modulator | Luc counter | Rab9 promoter act | NPC1 prom act | ELG1 genotoxic
Cc1cccc(NC(=O)C2CCCN(c3nnc(-n4c(C)ccc4C)s3)C2)c1C (stereo unspecified) | -2% | -9% | · | · | · | ·
O=C1N(Cc2ccccc2Cl)c2ccccc2C1(O)c1c[nH]c2ccccc12 (stereo unspecified) | -7% | 0% | · | · | · | ·
Cc1cc(NC(=O)c2oc3ccccc3c2C)ccc1-n1cnnn1 | -10% | 4.8µM* | -1% | 4% | 19% | -2%
CC(C)CN1C(=O)c2ccc(C(=O)Nc3nccs3)cc2C1=O | 6% | 6.7µM* | 0% | ? | ? | ?
O=C(Nc1ccc2c(c1)OCO2)c1nn(-c2ccccc2)c(=O)c2ccccc12 | -25% | 1% | -2% | -5% | -2% | -13%
O=C(NC(=S)Nc1ccc([N+](=O)[O-])cc1O)C1CCCCC1 | · | ? | · | 8% | 11% | -6%
CCOC(=O)Cn1c(=O)c(-c2cc(Br)ccc2N)nc2ccccc21 | · | 4% | · | 1% | -7% | 0%
O=C(Cc1ccc([N+](=O)[O-])cc1)NNC(=O)c1ccc2c(c1)OCO2 | · | 6% | · | 3% | 1% | 10%
CCOC(=O)c1ccc(NC(=O)Nc2ccc(OC)c(OC)c2)cc1 | -4% | ? | -3% | -3% | 1% | -13%
Cc1cc(-c2nnc(CSc3nnc(NC(=O)c4ccc(C(C)(C)C)cc4)s3)o2)ccc1[N+](=O)[O-] | · | 1.7µM* | · | ? | 2.5µM* | ?
O=C(O)c1cccnc1Nc1ccc(Cl)cc1 | 10µM* | 17µM* | 1% | ? | 22% | 0%
Cc1onc(-c2ccccc2Cl)c1-c1nc(-c2ccccn2)no1 | -10% | -8% | -3% | 0% | -3% | -4%
CCCCn1cnc2c(sc3nc4c(cc32)CSC(C)(C)C4)c1=O | 4µM* | 1.1µM* | -2% | 1.1µM* | 0.63µM* | ?
Cc1cc(C)cc(NC(=O)CSc2ccc(-c3ccccn3)nn2)c1 | · | ? | · | -1% | 0% | ?
Cc1ccc(S(=O)(=O)CC(=O)Nc2ncc([N+](=O)[O-])s2)cc1 | · | -1% | · | 4% | -1% | -10%
Nc1nc(-c2ccccc2)cn1/N=C/c1ccccc1 | · | 15µM* | · | 0% | -9% | ?
O=C(Nc1ccc(Cl)cc1F)c1cccc2ccccc12 | · | ? | · | ? | 20% | 18%
CCOc1ccc(S(=O)(=O)N(C)c2ccc(OCC(=O)N3CCOCC3)cc2)cc1 | 0% | -4% | 4% | 1% | 1% | -3%
CN(C)S(=O)(=O)c1ccc(C(=O)Nc2cccc(C(=O)N3CCOCC3)c2)cc1 | · | -2% | · | 1% | 0% | -3%
Cc1cc(Cl)ccc1OCC(=O)Nc1nc(-c2cccnc2)cs1 | · | -2% | · | 9% | -3% | 14%
O=C(/C=C/c1cccs1)Nc1nncs1 | · | 17µM* | · | ? | ? | 8%
CCCCOc1ccc(C(=O)NCc2cn3cccc(C)c3n2)cc1 | · | -1% | · | · | · | ·
C=CCc1c(C)nc(C)nc1N/N=C/c1ccc(N(C)C)cc1 | -14% | -3% | -1% | -18% | -8% | -2%
NS(=O)(=O)c1cccc(NC(=O)c2cccc(S(=O)(=O)N3CCCCCC3)c2)c1 | · | · | · | · | · | -4%
O=C(Nc1nc2c(F)cccc2s1)c1ccc2c(c1)OCCO2 | · | 0.54µM* | · | · | · | ·
SMILES | SMN2 splice up | FLuc modulator | Luc counter | Rab9 promoter act | NPC1 prom act | ELG1 genotoxic
COC(=O)c1cc(C)nc2c1c(=O)nc(SCc1ccccc1F)n2C1CC1 | · | -2% | · | · | · | ·
C/C(=N\NC(=O)c1c(C)nc2ccccn12)c1ccco1 | 10µM* | ? | -30% | 2.5µM* | ? | ?
Cc1cccc(Cn2c(SCc3ccc(C(=O)NCc4ccccc4F)cc3)nc3cccnc32)c1 | · | -4% | · | · | · | ·
COc1cc(C(=O)Nc2ccc(S(=O)(=O)Nc3cnc4ccccc4n3)cc2)cc(OC)c1OC | · | 2% | · | 0% | -3% | ?
CC(C)(C)C(=O)Nc1ccc(-c2cc3cc(Cl)ccc3o2)cc1 | · | 0.19µM* | · | 0.32µM* | ? | ?
COc1ccc(NC(=O)COc2ccc(-c3ccccc3)cc2)cc1 | · | 1% | · | 2% | -7% | 3%
O=C(CSc1nc2c([nH]c3ccccc32)c(=O)n1-c1ccccc1)Nc1ccccc1C(F)(F)F | · | 3% | · | · | · | ·
O=C(Nc1nc2c(F)cccc2s1)C1CC1 | · | ? | · | ? | ? | 10%
COc1ccc(NC(=O)c2cc(-c3ccccc3)on2)cc1 | · | ? | · | 2% | 1% | 11%
CCc1ccc(Nc2cc(C(=O)NCCCN3CCOCC3)c3ccccc3n2)cc1 | -6% | 19µM* | -4% | 7% | -1% | -12%
c1ccc(CCn2nnc3ccccc32)cc1 | · | 11µM* | · | 3.2µM* | 3.2µM* | ?
CC(=O)NC(=O)c1ccc(-c2ccc(Cl)cc2)o1 | · | 5.4µM* | -4% | 19% | -2% | 10%
N#Cc1c(NC(=O)c2ccc(-c3ccccc3[N+](=O)[O-])o2)sc2c1CCCC2 | -30% | 11µM* | 1% | 14% | -2% | 1%
O=C(/C=C/c1cn(-c2ccccc2)nc1-c1cccnc1)N1CCCCC1 | 3% | 15µM* | -1% | 10% | 0% | -4%
Nc1nc(-c2ccc(Oc3ccccc3)cc2)cs1 | · | 13µM* | · | ? | ? | ?
COc1ccc(CNC(=O)CSc2ncc3c(n2)-c2ccc(Cl)cc2N(Cc2ccc(F)cc2)S3(=O)=O)cc1OC | · | 0% | · | · | · | ·
Cc1ccc2oc(-c3cccc(NC(=O)c4sc5c([N+](=O)[O-])cccc5c4Cl)c3)nc2c1 | 7% | -8% | · | · | · | ·
S=C(Nc1ccc(Cl)cc1Cl)N1CCCCC1 | 30% | ? | 4% | 5% | 18% | 11%
CCOc1ccc(NC(=O)Cn2cc(C(=O)c3ccccc3)c(=O)c3cc4c(cc32)OCCO4)cc1 | -17% | -2% | · | · | · | ·
O=C(Nn1c(O)c(C=C2N=c3ccccc3=N2)sc1=S)c1ccccc1 | 0% | 6µM* | -4% | -4% | 0% | 6%
COc1ccc(-c2nnc(Nc3nc4c(OC)cccc4s3)o2)c(OC)c1 | -10% | 9.5µM* | 0% | 2% | 0% | 2%
COc1ccc(CC(=O)Nc2cc(C)on2)cc1 | 12% | -6% | 1% | 1% | -5% | 0%
COc1ccc(-c2ccc(OC)cc2)cc1 | · | ? | · | 7% | 10% | 12%
Cc1ccc(NC(=O)c2cc3ccccc3oc2=O)cc1S(=O)(=O)N(C)C | · | 0.076µM* | · | -34% | -28% | 10%

Screening data from PubChem BioAssay.
